The values that follow come from PubChem BioAssay (NCI).

Experiment [1] in a line: NCI Yeast Anticancer Drug Screen. Data for the rad50 strain (AID 155).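 Also: 0% = growth of vehicle-only cultures of the same strain.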 As to conditions: S. cerevisiae rad50 strain growth inhibition; at 50.0 µM; hits give high values. A digest of the protocol:
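Yeast carrying a defined DNA repair defect were exposed to test compounds, and growth was compared with vehicle-treated controls to give percent inhibition.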

A short description of experiment [2]: NCI Yeast Anticancer Drug Screen. Data for the mec2-1 strain (AID 157). As to conditions: S. cerevisiae mec2-1 strain, at 50.0 µM, hits give high values. The procedure, abridged: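 Using mec2-1 yeast: add compound, measure growth, express inhibition versus vehicle-treated cultures.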
Experiment [3] in a line: NCI Yeast Anticancer Drug Screen. Data for the sgs1 mgt1 strain (AID 161).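 Also: 0% = growth of cultures given vehicle only.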 As to conditions: S. cerevisiae sgs1 mgt1 strain, at 50.0 µM, hits give high values. The procedure, abridged: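 Yeast cells carrying a defined DNA-repair defect were exposed to test compounds. Growth inhibition was measured relative to vehicle-treated controls.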
A short description of experiment [4]: NCI Yeast Anticancer Drug Screen. Data for the cln2 rad14 strain (AID 165).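 Also: 0% = growth equal to vehicle treated cultures.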 The note with it: S. cerevisiae cln2 rad14 strain, at 50.0 µM, hits give high values. The procedure, abridged:
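Yeast strain cln2 rad14, bearing defects in cell cycle control and DNA repair, serves as the test system; values reflect growth inhibition compared with vehicle.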

Experiment [5] can be described thus: NCI Yeast Anticancer Drug Screen. Data for the bub3 strain (AID 167). The note with it: S. cerevisiae bub3 mutant strain, at 50.0 µM, hits give high values. The procedure, abridged: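 Compounds were applied to a genetically altered yeast strain carrying a cell-cycle control defect. Growth inhibition was scored against vehicle-treated controls.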
A short description of experiment [6]: NCI Yeast Anticancer Drug Screen. Data for the mlh1 rad18 strain (AID 175). As to conditions: S. cerevisiae mlh1 rad18 strain growth inhibition; at 50.0 µM; hits give high values. A digest of the protocol: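 Steps: expose repair-defective yeast to compound; measure growth; express inhibition against vehicle-treated controls.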

Each structure is given as a SMILES string. Compounds without any hit were thinned out: in the full panel of roughly 79,000, 15% have a hit. A number with no mark means an inactive call. Activity calls are given as the source filed them. Rule as the data show it: active = growth inhibition above about 70%; inactive = the rest. Where a SMILES comes first, the peptide text is derived from it. [ ]: non-standard residue; d: D form. ξ: configuration not given here. ξV = CC(C)C(N)C(=O)O

As to `COC(C(=O)C(O)C(C)O)C1CC2C=C3C=C(OC4CC(OC5CC(O)C(OC)C(C)O5)C(OC(C)=O)C(C)O4)C(C)C(=O)C3=C(O)C2=C(O)C1OC1CC(OC2CC(OC3CC(C)(O)C(OC(=O)C(C)C)C(C)O3)C(O)C(C)O2)C(O)C(C)O1` (stereo not given), the growth inhibition is 51% in experiment [1]; 50.7% in experiment [2]; 38.5% in experiment [3]; 81.9% (active) in experiment [4]; 26.4% in experiment [5]; 45.8% in experiment [6].

Turning to `COCc1ccc(C(C)(C)CC(C)(C)C)cc1`, the growth inhibition is 32.6% in experiment [1]; 8.4% in experiment [2]; -0.1% in experiment [3]; 13.6% in experiment [4]; -0.45% in experiment [5]; -1.3% in experiment [6].

`C/C(=N\NC(N)=S)c1cc(C)c(C)cc1C`: the growth inhibition is 34.3% in experiment [1]; 5.55% in experiment [2]; 50% in experiment [3]; 17.2% in experiment [4]; -7.95% in experiment [5]; 65.8% in experiment [6].

In the case of `CCN(CC)CCNC(=O)c1ccc(C)c(OCc2ccccc2)c1[N+](=O)[O-]`, the growth inhibition in experiment [1] is -9.4%; in experiment [2] it was -9.25%; in experiment [3], 26.6%; in experiment [4], -26.8%; in experiment [5], 34.8%; in experiment [6], -19.6%.

With `CCCCOC(=O)COc1ccc2c(C)c(CCN(CC)CC)c(=O)oc2c1`, the growth inhibition is -13.1% in experiment [1]; -34.1% in experiment [2]; 1.25% in experiment [3]; -7.55% in experiment [4]; -21.8% in experiment [5]; -2.5% in experiment [6].

With `CCNC(CCCC1CCCCC1)C(=O)O` (stereo not given), the growth inhibition in experiment [1] was -0.9%; in experiment [2], -18.4%; in experiment [3] it was -3.5%; in experiment [4] it was -27.2%; in experiment [5] it was -18.5%; in experiment [6], 4.7%.

As for `CCc1c(-c2ccccc2)[nH]c(=S)c(C#N)c1C`, the growth inhibition in experiment [1] was -8.7%; in experiment [2], -1.5%; in experiment [3], 26.6%; in experiment [4], 2.7%; in experiment [5], -1.1%; in experiment [6], -3.9%.

As for `NC(=O)c1ccccc1NC(=O)C(=O)C(C(=O)c1ccc2ccccc2c1)C1OC(=O)c2ccccc21` (stereo not given), the growth inhibition in experiment [1] is 0.7%; in experiment [2] it was -2.15%; in experiment [3], 10.6%; in experiment [4], -44.6%; in experiment [5], 15.4%; in experiment [6], 9.15%.

On to `C1C[OH+]CCNCC[OH+]CC[OH+]CCN1.[Cl-].[Pt+4]`, for which the growth inhibition in experiment [1] is -14.5%; in experiment [2], -29.2%; in experiment [3], 1.55%; in experiment [4] it was -9.05%; in experiment [5], 3.5%; in experiment [6] it was -16.2%.

For the molecule `CCCCCCC(=O)/C=C/c1ccccc1OC`, the growth inhibition in experiment [1] was 9.15%; in experiment [2], -12.2%; in experiment [3], -3.55%; in experiment [4] it was -20.4%; in experiment [5], 2.3%; in experiment [6], -14.1%.

As to `COC(=O)C1=C(C)N(NC(=O)c2cccc(Cl)c2)C(C)(O)C12CCOC2=O` (stereo not given), the growth inhibition in experiment [1] was 37.6%; in experiment [2], -21.6%; in experiment [3], 4.15%; in experiment [4], 6.65%; in experiment [5] it was 0.6%; in experiment [6], 38.1%.

For `N=C(N)SCC(O)C(O)CSC(=N)N` (stereo not given), the growth inhibition in experiment [1] was 0.3%; in experiment [2], 4.4%; in experiment [3] it was -0.95%; in experiment [4], -30.1%; in experiment [5], -6.45%; in experiment [6], -1.5%.

As for `COc1c(CO)cc(C)cc1CO`, the growth inhibition is 4.15% in experiment [1]; -0.5% in experiment [2]; -6.95% in experiment [3]; 3.05% in experiment [4]; -0.7% in experiment [5]; 0.5% in experiment [6].

Consider `COc1ccc(/C=N/O)cc1OC`, for which the growth inhibition in experiment [1] is -1.8%; in experiment [2], 14.8%; in experiment [3], -2.15%; in experiment [4], 11.8%; in experiment [5] it was 10.9%; in experiment [6] it was 5.95%.

Take `Cc1nc(C)c(N2CCN(C(=O)NC(CCC(=O)O)C(=O)O)CC2)c(=O)[nH]1` (stereo not given): the growth inhibition in experiment [1] is -80.7%; in experiment [2], 8.95%; in experiment [3], -28.3%; in experiment [4] it was 18.4%; in experiment [5], -1.25%; in experiment [6], -40.6%.

Regarding `CC(=O)OCC1OC(Cl)C(OC(=O)C(Cl)(Cl)Cl)C(OC(C)=O)C1OC(C)=O` (stereo not given), the growth inhibition in experiment [1] is 2.8%; in experiment [2], 0.2%; in experiment [3], -13.6%; in experiment [4], -0.95%; in experiment [5], -2.65%; in experiment [6] it was -9.45%.

Regarding `CC(C)C(N)C(=O)NCC(=O)NCC(=O)O` (stereo not drawn) (H-[ξV]-Gly-Gly-OH), the growth inhibition in experiment [1] is -9.4%; in experiment [2], -22.2%; in experiment [3], -20.4%; in experiment [4] it was -8.15%; in experiment [5] it was -28.8%; in experiment [6], -23.4%.

With `C[C@]12CC[C@H](OC3CCCCO3)CC1=CC[C@@H]1C2CC[C@]2(C)/C(=N/OCCC#N)CCC12` (stereo not given in full), the growth inhibition was 16.9% in experiment [1]; 15.2% in experiment [2]; -3.85% in experiment [3]; -49.4% in experiment [4]; 3.3% in experiment [5]; 28.1% in experiment [6].

For the molecule `CCOc1ccc(/C=N/O)cc1OCC`, the growth inhibition in experiment [1] is -0.3%; in experiment [2], -10.1%; in experiment [3], -10.2%; in experiment [4] it was -25.6%; in experiment [5] it was -2.1%; in experiment [6] it was -2.6%.

For `CCOC(=O)c1sc(SC)nc1NC(=O)c1ccc(OC)cc1`, the growth inhibition in experiment [1] was 24.6%; in experiment [2] it was 21.7%; in experiment [3], -31.6%; in experiment [4], 17.2%; in experiment [5], 2.1%; in experiment [6], 19.1%.
